Records with an inconclusive call do not appear. Calls of active or inactive are those of the source. Rule as the data show it, unless noted: active = response above about 15%; inactive = the rest.

Assay [1] is described as follows: yeast TOR pathway RPL19A-GFP modulators, primary screen, cell-based, S. cerevisiae, multiplex flow cytometry (AID 1862; in the data active = percent of DMSO control GFP below about 86%;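 also: lower values mimic rapamycin by blocking the RPL19A rise seen in DMSO cells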). As to conditions: S. cerevisiae RPL19A-GFP strain, flow cytometry fluorescence, 3 h; at 10 µM; stronger effect = lower value. Background: A flow cytometer gives signals particle by particle.
A short description of assay [2]: modulators of MEP2-GFP levels in yeast, primary screen, S. cerevisiae, multiplex flow cytometry (AID 1867;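 active = GFP response, as percent of the DMSO control, above the screen-wide mean plus 3 SD, about 139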;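 also: median GFP channel fluorescence of barcode-gated MEP2-GFP cells measured by flow cytometry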). The conditions noted are these: S. cerevisiae MEP2-GFP strain, 3 h, at 10 µM, stronger effect = higher value, 100% means same as DMSO wells.
A short description of assay [3]: modulators of CIT2-GFP expression in yeast, primary screen, S. cerevisiae, GFP fusion, multiplex flow cytometry (AID 1870;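 active = percent response above a set limit, the screen-wide mean plus 3 SD, cut at about 130% in these data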;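 also: barcoded CIT2-GFP strain pooled with four other GFP strains with rapamycin as positive control; median GFP fluorescence per well over plate mean of DMSO wells so 100% = DMSO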). The conditions noted are these: 3 h, at 10 µM, stronger effect = higher value.
Assay [4] is described as follows: modulators of LAP4-GFP expression in yeast, primary screen, S. cerevisiae, multiplex flow cytometry (AID 1873;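 active = GFP signal, as percent of the solvent control, above the screen mean plus 3 SD, about 149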). The conditions noted are these: 3 h, at 10 µM, stronger effect = higher value.
The nature of assay [5]: inhibitors of CD8+ T cell-vesicle binding, pilot screen, LFA-1/ICAM-1 modulator project, MLPCN validation set, flow cytometry (AID 2523;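 active = response below a set limit, under 55% cells CD8-positive and vesicle-bound, and CD8 cells' 90th-percentile brightness under 279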;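 as to vesicle binding response: mean PE anti-B7-1 fluorescence of CD8+ cells relative to row control; 100% = QL9-loaded vesicles with DMSO vehicle in the same plate row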). The conditions noted are these: 2C mouse CD8+ T cells, at 7 µM, stronger effect = lower value; double positive events: measured here: CD8+/vesicle+ event percentage.
In assay [6] the target is Integrin beta-1 (Homo sapiens) + Integrin alpha-4 (Homo sapiens) (UniProt P13612+P05556). The assay is described as follows: inhibition of HUTS-21 binding to VLA-4, pilot screen, VLA-4 allosteric modulator project, U937 cells, HUTS-21 mAb, flow cytometry, validation set (AID 2674;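 active = inhibition above 50%, about 3 SD of the validation set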;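 also: antibody binding induced by the VLA-4 ligand LDV present at three times its Kd; 0% = LDV ligand with antibody and no compound and 100% = antibody without LDV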). The conditions noted are these: HUTS-21 LIBS mAb binding, at 6.7 µM, stronger effect = higher value, binding induced by LDV ligand.
Sequence of Integrin beta-1 (Homo sapiens) + Integrin alpha-4 (Homo sapiens) (P05556 whole entry, looked up): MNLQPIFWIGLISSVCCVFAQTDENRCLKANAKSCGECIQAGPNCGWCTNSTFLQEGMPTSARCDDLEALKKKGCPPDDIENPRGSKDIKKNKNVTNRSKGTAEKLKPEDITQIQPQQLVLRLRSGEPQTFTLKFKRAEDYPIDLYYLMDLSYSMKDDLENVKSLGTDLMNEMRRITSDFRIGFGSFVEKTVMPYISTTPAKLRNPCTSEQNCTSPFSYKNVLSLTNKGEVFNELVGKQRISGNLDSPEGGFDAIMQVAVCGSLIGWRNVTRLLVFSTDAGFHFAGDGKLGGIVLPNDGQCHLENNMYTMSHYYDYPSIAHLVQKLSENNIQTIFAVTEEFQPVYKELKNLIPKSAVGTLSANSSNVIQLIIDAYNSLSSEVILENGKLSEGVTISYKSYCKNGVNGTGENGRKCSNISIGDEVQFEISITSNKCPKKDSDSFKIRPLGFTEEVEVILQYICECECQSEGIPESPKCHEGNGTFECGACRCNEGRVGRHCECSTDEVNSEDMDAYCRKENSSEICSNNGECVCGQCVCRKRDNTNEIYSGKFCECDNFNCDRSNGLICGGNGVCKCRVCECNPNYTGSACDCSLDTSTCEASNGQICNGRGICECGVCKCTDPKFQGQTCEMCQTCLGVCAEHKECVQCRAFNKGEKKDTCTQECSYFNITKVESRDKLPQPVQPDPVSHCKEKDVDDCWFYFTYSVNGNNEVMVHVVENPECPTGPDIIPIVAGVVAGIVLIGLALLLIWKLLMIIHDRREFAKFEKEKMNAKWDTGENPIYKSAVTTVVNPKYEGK
Sequence of Integrin beta-1 (Homo sapiens) + Integrin alpha-4 (Homo sapiens) (P13612 whole entry, looked up): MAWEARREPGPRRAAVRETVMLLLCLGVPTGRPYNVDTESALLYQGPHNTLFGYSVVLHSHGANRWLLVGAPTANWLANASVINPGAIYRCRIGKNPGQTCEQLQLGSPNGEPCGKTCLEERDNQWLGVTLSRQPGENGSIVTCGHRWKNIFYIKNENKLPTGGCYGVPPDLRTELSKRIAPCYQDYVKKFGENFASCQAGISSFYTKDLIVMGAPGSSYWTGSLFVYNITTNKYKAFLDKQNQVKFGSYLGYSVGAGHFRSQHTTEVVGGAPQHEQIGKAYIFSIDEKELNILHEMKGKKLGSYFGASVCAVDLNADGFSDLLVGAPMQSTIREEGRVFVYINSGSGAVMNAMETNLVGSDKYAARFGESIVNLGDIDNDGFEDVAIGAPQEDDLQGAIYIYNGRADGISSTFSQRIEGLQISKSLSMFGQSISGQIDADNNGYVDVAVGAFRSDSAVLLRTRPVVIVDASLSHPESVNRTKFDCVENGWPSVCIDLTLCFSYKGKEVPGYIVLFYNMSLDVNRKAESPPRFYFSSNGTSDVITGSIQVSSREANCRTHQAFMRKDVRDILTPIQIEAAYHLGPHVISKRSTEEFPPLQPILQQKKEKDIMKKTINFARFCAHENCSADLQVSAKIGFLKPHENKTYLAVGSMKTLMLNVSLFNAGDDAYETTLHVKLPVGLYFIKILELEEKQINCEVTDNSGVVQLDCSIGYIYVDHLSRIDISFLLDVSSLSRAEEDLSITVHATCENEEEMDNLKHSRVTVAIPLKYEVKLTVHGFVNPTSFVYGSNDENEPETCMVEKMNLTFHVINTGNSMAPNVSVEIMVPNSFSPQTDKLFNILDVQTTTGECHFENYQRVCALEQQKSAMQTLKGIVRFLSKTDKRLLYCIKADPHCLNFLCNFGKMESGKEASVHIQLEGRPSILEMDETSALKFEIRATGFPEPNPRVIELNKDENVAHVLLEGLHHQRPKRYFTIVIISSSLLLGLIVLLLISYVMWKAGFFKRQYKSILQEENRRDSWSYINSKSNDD

A short description of assay [7]: superoxide lowering in aged yeast cells, pilot screen, validation compound set (AID 2706;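 active = superoxide response below 65% of plate, a cut near 3 SD across the whole screen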;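 also: yeast exposed to compound for one week at 30 degrees C before staining; 100% = mean of all compound wells on the same plate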). As to conditions: S. cerevisiae aging, superoxide DHE fluorescence; at 10 µM, stronger effect = lower value.
Assay [8] has as its target Beta-adrenergic receptor kinase 1 (Homo sapiens) (UniProt P25098). The experiment in a line: GRK2 binders displacing RNA aptamer, biochemical, validation, human GRK2, bead flow cytometry (AID 488806;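 active = aptamer binding inhibition above 30%, about 3 SD of noise from non-fluorescent compounds; inactive = inhibition at or below 30%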). The conditions noted are these: bead-bound GRK2, FAM-aptamer displacement, at 10 µM, stronger effect = higher value.
Assay [9] deals with Beta-2 adrenergic receptor (Homo sapiens) (UniProt P07550). The experiment in a line: beta2AR agonists driving receptor internalization, pilot screen, cell-based, FAP fluorogen, flow cytometry, validation set (AID 504459;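 active = percent response above 42, roughly 3 SD of non-fluorescent test compounds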;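 also: agonist-driven loss of surface beta2AR via internalization measured by FAP dye flow cytometry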). The conditions noted are these: Am2.2-beta2AR cells, FAP surface receptor flow cytometry; at 10 µM; stronger effect = higher value.
Sequence of Beta-2 adrenergic receptor (Homo sapiens) (P07550 whole entry, looked up): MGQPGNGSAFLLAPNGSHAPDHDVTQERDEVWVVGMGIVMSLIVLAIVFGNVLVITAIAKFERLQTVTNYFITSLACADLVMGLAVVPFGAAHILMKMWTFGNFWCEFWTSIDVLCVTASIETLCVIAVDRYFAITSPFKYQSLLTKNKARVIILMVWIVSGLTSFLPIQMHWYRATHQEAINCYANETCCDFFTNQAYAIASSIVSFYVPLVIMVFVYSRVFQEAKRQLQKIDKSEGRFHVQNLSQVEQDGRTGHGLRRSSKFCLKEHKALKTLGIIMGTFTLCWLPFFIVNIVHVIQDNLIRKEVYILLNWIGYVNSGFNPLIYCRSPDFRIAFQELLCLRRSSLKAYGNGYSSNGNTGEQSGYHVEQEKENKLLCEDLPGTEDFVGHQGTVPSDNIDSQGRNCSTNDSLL
Assay [10] deals with AP-2 complex subunit beta (Homo sapiens) (UniProt P63010). The experiment in a line: inhibitors of arrestin peptide binding to AP2, pilot screen, biochemical, validation set, GST-AP2 beads, flow cytometry (AID 504541;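 active = inhibition above 54%, about 3 SD of non-fluorescent compounds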;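 also: AP2 carries R879A mutation and is captured from E. coli lysate; bead-bound FITC arrestin peptide fluorescence measuring arrestin peptide binding to AP2; 0% = DMSO wells and 100% = excess unlabeled arrestin peptide control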). The conditions noted are these: FITC arrestin peptide, at 10 µM, stronger effect = higher value, AP2 beta2 appendage fragment, R879A mutant.
Sequence of AP-2 complex subunit beta (Homo sapiens) (P63010 whole entry, looked up, the tested form may be a part, one chain of several): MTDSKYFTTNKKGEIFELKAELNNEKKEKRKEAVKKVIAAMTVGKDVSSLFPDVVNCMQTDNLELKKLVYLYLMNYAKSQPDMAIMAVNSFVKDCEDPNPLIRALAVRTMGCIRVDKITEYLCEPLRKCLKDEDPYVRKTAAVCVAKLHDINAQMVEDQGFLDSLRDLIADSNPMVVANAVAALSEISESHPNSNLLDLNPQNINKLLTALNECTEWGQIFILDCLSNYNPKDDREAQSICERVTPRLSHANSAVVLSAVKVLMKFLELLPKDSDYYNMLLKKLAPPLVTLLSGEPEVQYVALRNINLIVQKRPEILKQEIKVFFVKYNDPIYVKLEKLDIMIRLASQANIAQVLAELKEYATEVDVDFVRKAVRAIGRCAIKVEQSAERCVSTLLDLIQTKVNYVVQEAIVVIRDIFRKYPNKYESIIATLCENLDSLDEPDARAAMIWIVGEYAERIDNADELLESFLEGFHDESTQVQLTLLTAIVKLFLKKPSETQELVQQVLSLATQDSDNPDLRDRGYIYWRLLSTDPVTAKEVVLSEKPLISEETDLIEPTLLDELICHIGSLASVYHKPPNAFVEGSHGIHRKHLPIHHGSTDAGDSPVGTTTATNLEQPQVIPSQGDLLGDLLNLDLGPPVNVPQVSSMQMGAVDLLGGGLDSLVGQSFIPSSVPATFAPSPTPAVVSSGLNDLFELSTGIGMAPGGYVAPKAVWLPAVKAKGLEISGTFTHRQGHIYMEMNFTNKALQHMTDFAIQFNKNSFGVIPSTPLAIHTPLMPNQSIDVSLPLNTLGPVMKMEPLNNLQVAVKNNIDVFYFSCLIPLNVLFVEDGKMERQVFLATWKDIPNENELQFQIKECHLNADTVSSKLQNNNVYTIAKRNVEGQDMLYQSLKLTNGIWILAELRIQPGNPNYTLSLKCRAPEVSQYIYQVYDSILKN
The nature of assay [11]: yeast V-ATPase proton transport modulators, S. cerevisiae, pHLuorin, HTS validation (AID 504600).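 Also: plate controls were DMSO for no effect and reference compound for full effect.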 As to conditions: S. cerevisiae pHLuorin cytosolic pH, at 10 µM, stronger effect = higher value.
The subject of assay [12] is anti-desmoglein-3 scFv antibody binding to human DSG3. The experiment in a line: inhibitors of anti-DSG3 scFv binding to DSG3, pilot screen, biochemical, validation compound set, bead-based, flow cytometry (AID 588368;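 active = binding below the plate cutoff, the plate median minus 3 SD, with a reading above zero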;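 also: signal is the median channel fluorescence of bead-bound GFP antibody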). The conditions noted are these: Protein G beads, DSG3-Fc, scFv-GFP binding, at 10 µM, stronger effect = lower value.
Assay [13] can be described thus: inhibitors of fungal efflux pumps CDR1, CDR2, MDR1, pilot screen, validation compound set, multiplex, phenotypic (AID 588506;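 active = efflux inhibition above 0.42, the validation set average plus 4 SD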;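 also: Nile Red retained in cells so higher fluorescence means more efflux inhibition; 0 = negative control wells and 1 = enniatin B 25 µM full block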). The conditions noted are these: S. cerevisiae pump-expressing triplex, Nile Red efflux flow cytometry; at 10 µM; stronger effect = higher value; the pumps come from Candida albicans.
Assay [14] deals with ATP-binding cassette sub-family B member 6 (Homo sapiens) (UniProt Q9NP58). The experiment in a line: ABCB6 transporter inhibitors, pilot screen, K562-ABCB6 cells, flow cytometry, validation set (AID 588550;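 active = inhibition above the screen-wide mean plus 3 SD, about 51%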;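 also: 0% = DMSO wells and 100% = benzethonium chloride 70 µM positive control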). As to conditions: K562-ABCB6 porphyrin accumulation, 1 h, at 10 µM, stronger effect = higher value.
Sequence of ATP-binding cassette sub-family B member 6 (Homo sapiens) (Q9NP58 whole entry, looked up): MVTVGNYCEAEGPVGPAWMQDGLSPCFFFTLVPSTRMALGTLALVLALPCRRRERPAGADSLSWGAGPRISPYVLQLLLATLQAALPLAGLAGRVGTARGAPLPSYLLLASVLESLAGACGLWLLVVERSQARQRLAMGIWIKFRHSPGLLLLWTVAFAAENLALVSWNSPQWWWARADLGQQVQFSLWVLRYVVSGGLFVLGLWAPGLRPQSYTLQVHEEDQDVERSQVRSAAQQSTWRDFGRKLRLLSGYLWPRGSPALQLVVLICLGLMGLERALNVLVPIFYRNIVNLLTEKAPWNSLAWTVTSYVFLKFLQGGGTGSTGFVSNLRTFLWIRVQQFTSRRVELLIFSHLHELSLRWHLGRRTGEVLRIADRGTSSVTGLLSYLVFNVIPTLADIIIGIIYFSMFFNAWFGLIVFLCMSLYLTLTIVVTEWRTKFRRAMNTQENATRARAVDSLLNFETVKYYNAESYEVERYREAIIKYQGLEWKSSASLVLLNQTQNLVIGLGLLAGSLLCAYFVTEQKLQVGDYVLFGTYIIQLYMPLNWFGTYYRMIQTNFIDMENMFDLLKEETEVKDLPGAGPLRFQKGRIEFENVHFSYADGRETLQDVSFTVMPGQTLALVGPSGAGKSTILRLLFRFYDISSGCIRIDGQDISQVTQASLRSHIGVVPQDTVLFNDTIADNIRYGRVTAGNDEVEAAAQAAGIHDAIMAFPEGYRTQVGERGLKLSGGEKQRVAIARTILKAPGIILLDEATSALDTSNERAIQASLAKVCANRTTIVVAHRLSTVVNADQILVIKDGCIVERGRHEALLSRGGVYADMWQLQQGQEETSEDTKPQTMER
A short description of assay [15]: promoters of myeloid differentiation in arrested cells, primary screen, cell-based, GFP/MAC1 double positive, flow cytometry, validation set (AID 588685;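 active = differentiation response of at least 50%, scaled between solvent and reference control, from cells with both markers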;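 also: compound exposure lasts four days before antibody staining and flow analysis; 0% = DMSO wells and 100% = 5 µM fulvestrant positive control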). The conditions noted are these: ER-HoxA9 marrow cells, stronger effect = higher value, normalized: vehicle 0, fulvestrant 100.
A short description of assay [16]: modulators of AGP1-GFP expression in yeast TOR pathway, primary screen, cell-based, multiplex flow cytometry, S. cerevisiae (AID 1887;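 active = GFP signal above the screen-wide mean plus 3 SD, that is over about 124.5% of the solvent control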;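 also: AGP1-GFP fusion strain of S. cerevisiae within a five-strain barcoded multiplex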). The conditions noted are these: 3 h, at 10 µM, stronger effect = higher value.

Sequence of Beta-adrenergic receptor kinase 1 (Homo sapiens) (P25098 whole entry, looked up): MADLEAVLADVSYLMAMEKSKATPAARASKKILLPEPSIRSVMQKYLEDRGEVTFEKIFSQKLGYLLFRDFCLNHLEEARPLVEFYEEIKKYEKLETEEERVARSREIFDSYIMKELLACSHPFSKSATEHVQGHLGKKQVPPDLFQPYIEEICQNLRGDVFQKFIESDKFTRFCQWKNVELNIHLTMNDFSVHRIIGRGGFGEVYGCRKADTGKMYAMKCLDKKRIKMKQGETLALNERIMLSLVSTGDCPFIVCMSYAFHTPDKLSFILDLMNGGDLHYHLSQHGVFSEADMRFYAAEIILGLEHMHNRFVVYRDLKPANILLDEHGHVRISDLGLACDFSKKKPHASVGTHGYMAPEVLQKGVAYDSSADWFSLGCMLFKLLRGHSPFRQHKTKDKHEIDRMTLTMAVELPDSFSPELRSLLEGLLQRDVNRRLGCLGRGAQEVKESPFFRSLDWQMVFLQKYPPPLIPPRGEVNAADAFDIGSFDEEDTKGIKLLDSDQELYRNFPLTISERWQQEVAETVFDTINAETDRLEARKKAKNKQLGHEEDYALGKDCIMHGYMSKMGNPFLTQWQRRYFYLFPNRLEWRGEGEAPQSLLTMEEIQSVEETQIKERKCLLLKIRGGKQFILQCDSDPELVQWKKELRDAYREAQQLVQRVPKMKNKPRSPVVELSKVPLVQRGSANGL

Broadly, the inhibition is the drop in the measured response relative to a control, in per cent. For the molecule `O=C1NC2(Nc3ccccc31)C(=O)Nc1ccc(Br)cc12` (centres undefined), the percent of DMSO control GFP in assay [1] is 91.7% (inactive). Also, the GFP response vs DMSO in [2] is 127% (inactive); in assay [4] it was 85.8% (inactive). The percent response of DMSO control in assay [3] was 102% (inactive). The molecule further came in with a double positive events in [5] of 72%. Further, the vesicle binding response in [5] was 220% (inactive). Moreover, the inhibition in [6] is -3.24% (inactive); in assay [10] it was 1.97% (inactive); in assay [14], 9% (inactive). Further, the superoxide response (% of plate) in [7] is 102% (inactive). For the same molecule, the aptamer binding inhibition in [8] is 2% (inactive). The results for the response in assay [9] and in [11] were -4.23% (inactive) and 1.05% (inactive), respectively. The binding (% of control) in [12] was 98.7% (inactive). The efflux inhibition (fraction of control) in assay [13] is -0.13 (inactive). Also, the differentiation response in [15] was 0% (inactive).

With `N=C(N)c1ccc(OCCCCCOc2ccc(C(=N)N)cc2)cc1`, in [1], the percent of DMSO control GFP is 107% (inactive). Also, the GFP response vs DMSO in [2] was 105% (inactive); in assay [4], 110% (inactive). In [3], the percent response of DMSO control was 96.5% (inactive). Besides, the GFP response, % of DMSO in assay [16] is 99.6% (inactive). In addition, the double positive events in assay [5] worked out at 53.8%. Also, the inhibition is -7.79% (inactive) in [6], -15.3% (inactive) in assay [10] and 9% (inactive) in assay [14]. For the same molecule, the superoxide response (% of plate) in [7] was 98% (inactive). Moreover, the aptamer binding inhibition in assay [8] was -23% (inactive). The response in assay [9] was 20.7% (inactive); in assay [11] it was -1.89% (inactive). Besides, the binding (% of control) in assay [12] was 112% (inactive). Also, the efflux inhibition (fraction of control) in [13] is 0.285 (inactive). For the same molecule, the differentiation response in assay [15] was 8.59% (inactive).

Turning to `CNCCCC12CCC(c3ccccc31)c1ccccc12`, the percent of DMSO control GFP in assay [1] is 101% (inactive). In addition, the GFP response vs DMSO is 107% (inactive) in assay [2] and 95.3% (inactive) in assay [4]. In addition, the percent response of DMSO control in [3] was 90.8% (inactive). In [16], the GFP response, % of DMSO is 96.7% (inactive). Moreover, the double positive events in assay [5] came out at 66.4%. In addition, the vesicle binding response in [5] was 234% (inactive). The inhibition in assay [6] was 11% (inactive); in [10] it was 3.24% (inactive); in [14], -7% (inactive). Besides, the aptamer binding inhibition in [8] is -11% (inactive). Further, the response in [9] was 28.2% (inactive); in [11], 2% (inactive). Further, the binding (% of control) in assay [12] was 103% (inactive). Moreover, the efflux inhibition (fraction of control) in assay [13] was 0.33 (inactive). Moreover, the differentiation response in [15] is 18.8% (inactive).

Consider `OC[C@@H](O)[C@@H](O[C@H]1O[C@H](CO)[C@@H](O)[C@H](O)[C@H]1O)[C@H](O)[C@@H](O)CO`, for which, in [1], the percent of DMSO control GFP is 102% (inactive). Besides, the figures for the GFP response vs DMSO in [2] and in [4] were 103% (inactive) and 92% (inactive), respectively. For the same molecule, the percent response of DMSO control in assay [3] was 88.4% (inactive). In addition, in [16], the GFP response, % of DMSO was 95% (inactive). Also, the double positive events in [5] stood at 65%. The vesicle binding response in assay [5] is 208% (inactive). For the same molecule, the aptamer binding inhibition in [8] was 0% (inactive). In addition, the response in [9] was -1.29% (inactive); in assay [11], -1.56% (inactive). In addition, the inhibition in [10] is 13.8% (inactive); in [14], -1% (inactive). In [12], the binding (% of control) is 102% (inactive). For the same molecule, the efflux inhibition (fraction of control) in [13] is 0.8 (active). In addition, the differentiation response in assay [15] was 20.8% (inactive).

`CC(NCCC(c1ccccc1)c1ccccc1)c1ccccc1` (centres undefined): in assay [1], the percent of DMSO control GFP was 92.6% (inactive). The GFP response vs DMSO in assay [2] was 122% (inactive); in assay [4], 68.8% (inactive). In addition, the percent response of DMSO control in [3] is 111% (inactive). In addition, the double positive events in assay [5] amounted to 64.4%. Further, the vesicle binding response in assay [5] was 167% (inactive). Besides, the inhibition in assay [6] was 6.46% (inactive); in assay [10] it was 0.65% (inactive); in [14] it was 9% (inactive). Further, the superoxide response (% of plate) in assay [7] was 95.5% (inactive). In addition, the aptamer binding inhibition in assay [8] was -3% (inactive). Further, the response is 24.3% (inactive) in [9] and 13.1% (inactive) in assay [11]. The binding (% of control) in [12] is 116% (inactive). The efflux inhibition (fraction of control) in assay [13] is 0.19 (inactive). The differentiation response in [15] was -0.82% (inactive).
